# PubChem BioAssay (Tox21)
# Values without a mark were called inactive. Inconclusive results are not listed. Where a call stands in place of a potency, no number is given. Active and inactive are the calls of the source. Unless noted, calls follow the shape of the dose curve; as a rule, active = well fitted curve in the direction sought with a large enough effect in the repeat runs; inconclusive = weak or mixed curves; inactive = no such curve, though single readings can be large; an effect the other way counts as inactive or inconclusive.
# Experiments:
# [1] = A CellTox Green Cytotoxicity Assay to monitor cytotoxicity in HepG2 cells - 8 hour (AID 1224890); also: nearly all actives have a fitted effect of over 45% in size
# Procedure, shortened: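 Continuous culture of HepG2 cells with a membrane-impermeant DNA dye; rising fluorescence marks dead cells. Compound exposure lasted up to 40 h at 37 C, with reads every 8 h from 0 h.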
# [2] = qHTS assay to identify small molecule antagonists of the estrogen receptor alpha (ER-alpha) signaling pathway using the BG1 cell line in the presence of 0.1 nM 17-beta-estradiol - cell viability counter screen (AID 1259241); also: nearly all actives have a fitted effect of over 40% in size
# Procedure, shortened: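 Viability in VM7Luc4E2 cells after 22 hr compound exposure under 0.1 nM 17beta-estradiol stimulation, by CellTiter-Fluor.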
# [3] = qHTS assay to identify small molecule antagonists of the androgen receptor (AR) signaling pathway using the MDA cell line in the presence of 0.5 nM R1881 - cell viability counter screen (AID 1259242); also: nearly all actives have a fitted effect of over 45% in size
# Procedure, shortened: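 Fluorescence from CellTiter-Fluor, which reports protease activity of live cells, was read 30 min after reagent addition to MDA-kb2 cells that had been incubated 16 hr with compound and 0.5 nM R1881.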
# [4] = target: Androgen receptor (Homo sapiens) (UniProt P10275); assay: qHTS assay to identify small molecule antagonists of the androgen receptor (AR) signaling pathway using the MDA cell line in the presence of 0.5 nM R1881 (AID 1259243); also: nearly all actives have a fitted effect of over 50% in size
# Procedure, shortened: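 Inhibition of R1881 (0.5 nM final) induced reporter signal was measured in human MDA-kb2 cells; note the MMTV promoter also responds to GR. Exposure lasted 16 hr at 37C.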
# [5] = target: Estrogen receptor (Homo sapiens) (UniProt P03372); assay: qHTS assay to identify small molecule antagonists of the estrogen receptor alpha (ER-alpha) signaling pathway using the BG1 cell line in the presence of 0.1 nM 17-beta-estradiol (AID 1259244); also: nearly all actives have a fitted effect of over 50% in size
# Procedure, shortened: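 Quantitative high-throughput screen in VM7Luc4E2 cells: compound plus 0.1 nM E2 (final), 22 h, 37C, 5% CO2; ONE-Glo added, 30 min room temperature, luminescence measured.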
# [6] = qHTS assay to identify small molecule HDAC inhibitors (AID 1259364); also: nearly all actives have a fitted effect of over 45% in size; also: potency is read from the fitted curve at half-maximal effect
# Procedure, shortened: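 Endogenous HDAC class I/II activity was measured in wild-type HCT-116 cells by HDAC-Glo luminescence after 2 h compound treatment.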
# [7] = qHTS assay to identify small molecule HDAC inhibitors - cell viability counter screen (AID 1259365); also: series mostly up to about 92 µM; nearly all actives have a fitted effect of over 50% in size
# Procedure, shortened: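 Cytotoxicity was gauged in wild-type HCT-116 cells after a brief 2hr treatment with DMSO-dissolved compounds at 37C and 5% CO2, using CellTiter-Glo luminescence developed for 30min at room temperature.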
# [8] = qHTS assay to identify small molecule agonists of the sonic hedgehog signaling (Shh) pathway - cell viability counter screen (AID 1259366); also: nearly all actives have a fitted effect of over 50% in size
# Procedure, shortened: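 Stable Gli1-Luc NIH/3T3 clone, 2,000 cells/well. Compound exposure 24hr at 37C. Read-out: CellTiter-Fluor fluorescence.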
# [9] = qHTS assay to identify small molecule antagonists of the sonic hedgehog signaling (Shh) pathway - cell viability counter screen (AID 1259367); also: nearly all actives have a fitted effect of over 55% in size
# Procedure, shortened: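 Seed 3T3 Gli1-Luc cells at 2,000 per well; incubate 4 hr; add compound in DMSO, then conditioned medium; incubate at 37C with 5% CO2; add CellTiter-Fluor after 23 hr; read fluorescence 1 hr later.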
# [10] = qHTS assay to identify small molecule phospholipidosis (PLD) inducers (AID 1259344; active = well fitted curve in the direction sought with a large enough effect; an effect the other way counts as inactive or inconclusive)
# Procedure, shortened: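 Quantitative HTS in HepG2: compound plus LipidTOX Red dye for 24 h, paraformaldehyde fixation with Hoechst 33342, widefield high-content imaging; amiodarone as positive and DMSO as negative control.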
# Chain of Estrogen receptor (Homo sapiens) (P03372 whole entry, looked up): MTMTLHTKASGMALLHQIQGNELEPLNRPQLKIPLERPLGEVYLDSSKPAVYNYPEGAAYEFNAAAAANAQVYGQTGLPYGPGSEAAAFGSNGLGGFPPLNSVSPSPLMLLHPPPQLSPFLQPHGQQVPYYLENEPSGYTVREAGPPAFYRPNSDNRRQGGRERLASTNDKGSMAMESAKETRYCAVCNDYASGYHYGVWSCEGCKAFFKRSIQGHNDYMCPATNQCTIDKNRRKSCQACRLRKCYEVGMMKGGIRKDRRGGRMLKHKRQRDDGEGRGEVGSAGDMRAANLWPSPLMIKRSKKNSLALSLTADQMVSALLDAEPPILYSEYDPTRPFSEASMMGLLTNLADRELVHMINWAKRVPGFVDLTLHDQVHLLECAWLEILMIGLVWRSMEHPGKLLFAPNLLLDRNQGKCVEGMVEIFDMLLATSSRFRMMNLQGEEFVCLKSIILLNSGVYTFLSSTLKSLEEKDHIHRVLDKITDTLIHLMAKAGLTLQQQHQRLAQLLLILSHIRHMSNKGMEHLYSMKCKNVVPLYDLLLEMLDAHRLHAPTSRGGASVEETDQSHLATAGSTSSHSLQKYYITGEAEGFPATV
# Chain of Androgen receptor (Homo sapiens) (P10275 whole entry, looked up): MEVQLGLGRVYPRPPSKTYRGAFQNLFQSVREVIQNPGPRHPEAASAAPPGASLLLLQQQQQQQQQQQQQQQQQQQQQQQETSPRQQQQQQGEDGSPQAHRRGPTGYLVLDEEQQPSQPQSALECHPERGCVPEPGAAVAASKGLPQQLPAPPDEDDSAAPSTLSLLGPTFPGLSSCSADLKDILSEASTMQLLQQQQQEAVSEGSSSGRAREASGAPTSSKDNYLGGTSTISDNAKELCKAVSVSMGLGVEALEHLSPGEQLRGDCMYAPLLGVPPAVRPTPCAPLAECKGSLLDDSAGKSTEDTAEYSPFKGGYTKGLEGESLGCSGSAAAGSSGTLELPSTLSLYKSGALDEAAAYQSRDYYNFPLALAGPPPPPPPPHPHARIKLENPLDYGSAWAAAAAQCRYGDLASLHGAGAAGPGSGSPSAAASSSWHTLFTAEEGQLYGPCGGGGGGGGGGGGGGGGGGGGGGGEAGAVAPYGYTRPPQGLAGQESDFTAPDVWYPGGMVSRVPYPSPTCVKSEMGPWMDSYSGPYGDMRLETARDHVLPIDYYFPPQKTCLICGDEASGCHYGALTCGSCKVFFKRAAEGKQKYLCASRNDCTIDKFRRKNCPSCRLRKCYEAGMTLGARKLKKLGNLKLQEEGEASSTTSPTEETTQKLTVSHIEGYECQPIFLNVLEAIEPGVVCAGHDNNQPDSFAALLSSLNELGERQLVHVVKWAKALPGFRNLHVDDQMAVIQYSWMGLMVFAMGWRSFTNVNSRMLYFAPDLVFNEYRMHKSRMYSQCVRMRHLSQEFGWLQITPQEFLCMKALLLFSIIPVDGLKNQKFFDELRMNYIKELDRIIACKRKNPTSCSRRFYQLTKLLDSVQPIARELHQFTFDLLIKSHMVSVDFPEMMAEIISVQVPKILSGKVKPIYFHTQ
Compound,Potency [1],Potency [2],Potency [3],Potency [4],Potency [5],Potency [6],outcome [7],Potency [8],Potency [9],Potency [10]
O=C(c1ccco1)N1CCNCC1,inactive,inactive,inactive,inactive,inactive,inactive,inactive,inactive,inactive,
COC(=O)/C=C/C(C)=C\C=C\C(C)=C\C=C\C=C(C)\C=C\C=C(C)\C=C\C(=O)O,inactive,inactive,inactive,inactive,inactive,24.3 µM (active),inactive,inactive,inactive,
CCCCCCCCCCCCCCCCC(=O)O,inactive,inactive,inactive,inactive,,,inactive,inactive,inactive,
CC1(C)[C@@H]2CC[C@]3(C2)[C@@H]1C(=O)CCC3(C)C,inactive,inactive,inactive,inactive,inactive,inactive,inactive,inactive,inactive,
Cc1cc(SC2=C(O)C[C@@](CCc3ccc(N)cc3)(C(C)C)OC2=O)c(C(C)(C)C)cc1CO,inactive,inactive,inactive,inactive,,,inactive,inactive,inactive,
Cc1c(N=C=O)cccc1N=C=O,inactive,inactive,inactive,inactive,inactive,inactive,inactive,inactive,inactive,
CC[C@H](NC(C)C)[C@H](O)c1ccc(O)c2[nH]c(=O)ccc12,inactive,inactive,inactive,inactive,inactive,,inactive,inactive,inactive,
C/C(=C\C(C)CC(C)CC(C)C)C1CC(=O)OC1=O (configuration not stated),inactive,inactive,inactive,,inactive,inactive,inactive,inactive,inactive,
N#C[C@@H]1CC(F)(F)CN1C(=O)CNC1CC2CCC(C1)N2c1ncccn1 (some centres not stated),inactive,inactive,inactive,inactive,inactive,,inactive,,inactive,
O=C(OC1C[C@H]2CC[C@@H](C1)[N+]21CCCC1)C(O)(c1ccccc1)c1ccccc1 (some centres not stated),inactive,inactive,inactive,inactive,,inactive,inactive,inactive,inactive,
O=C(c1ccc(Cl)cc1)c1ccc(Cl)cc1,inactive,inactive,inactive,inactive,inactive,inactive,inactive,inactive,inactive,
CCC1=C(C)CN(C(=O)NCCc2ccc(S(=O)(=O)NC(=O)NC3CCC(C)CC3)cc2)C1=O (configuration not stated),inactive,inactive,inactive,inactive,inactive,inactive,inactive,inactive,inactive,inactive
Cc1ccc2c(Cl)cc(Cl)c(O)c2n1,inactive,inactive,inactive,inactive,inactive,inactive,inactive,inactive,inactive,
CCCc1ccc(OC)cc1,inactive,inactive,inactive,inactive,inactive,inactive,inactive,inactive,inactive,
NCCOCCOCCN,inactive,inactive,inactive,inactive,,inactive,inactive,inactive,inactive,
O=C(C1CCCCC1)N1CC(=O)N2CCCc3ccccc3C2C1 (configuration not stated),inactive,inactive,inactive,inactive,inactive,inactive,inactive,inactive,inactive,
FC(F)(Cl)C(F)(Cl)Cl,inactive,inactive,inactive,inactive,inactive,inactive,inactive,inactive,inactive,
NC(=O)c1ccccc1,inactive,inactive,inactive,inactive,inactive,inactive,inactive,inactive,inactive,
CCC[Si](OC)(OC)OC,inactive,inactive,inactive,inactive,inactive,inactive,inactive,inactive,inactive,
CC(CC(C#N)(c1ccccc1)C(C)C)N(C)C (configuration not stated),inactive,inactive,inactive,inactive,inactive,inactive,inactive,inactive,inactive,
CCOc1ccc(NC(C)=O)cc1N,inactive,inactive,inactive,inactive,inactive,inactive,inactive,inactive,,
C(/C=C/C=C/Nc1ccccc1)=Nc1ccccc1,inactive,inactive,inactive,,inactive,inactive,inactive,inactive,,
O=C(O)c1ccncc1,inactive,inactive,inactive,inactive,,,inactive,inactive,inactive,
Cc1nc(C)c(C)nc1C,inactive,inactive,inactive,inactive,inactive,,inactive,inactive,inactive,
Nc1ccc(F)cc1F,inactive,inactive,inactive,inactive,inactive,inactive,inactive,inactive,inactive,
CC(C)(C)c1cc(C=O)cc(C(C)(C)C)c1O,inactive,inactive,inactive,,inactive,inactive,inactive,inactive,inactive,
O=C(O)c1ccc(O)c(O)c1,inactive,inactive,inactive,inactive,inactive,inactive,inactive,inactive,inactive,
